Assay outcomes as filed in PubChem.
An excerpt weighted towards active compounds, which were near 8% of everything screened.
HCMV antiviral: blocks human cytomegalovirus replication. HFF cells, HCMV-luciferase reporter, 72 h; active compounds read low. hit rate 4.5% among 410,000. activity change, negative = inhibition, % at 57.5 µM; in the data active = activity change below about -60%; inconclusive = no clear call, values can overlap the other calls; inactive = above about -39%; note: % is set by controls: 0 for no effect and ±100 for the full control effect
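Compounds were evaluated in HFFs infected with an HCMV luciferase reporter virus (MOI 1 PFU/cell). Luciferase in lysates collected 72 h post infection served as the replication measure.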
SARS PLP yeast: inhibitors of SARS-CoV papain-like protease in yeast | Potency, µM (highest dose often 32.9 µM), inactives show at the top dose activity, positive = growth rescue, usual class: activators | hit rate 0.19% among 330,000 | S. cerevisiae expressing SARS-CoV PLpro, growth rescue; calls by dose curve; note: potency is the fitted concentration of half-maximal effect; 0% is about no effect; nearly all actives have a fitted effect of over 55% in size
Lassa entry inh: blocks Lassa virus binding to or entry into cells; Lassa virus pseudotype entry inhibition, cell reporter; Potency, µM (top dose mostly 37.9 µM), without a hit: top-dose activity change, negative = inhibition, most hits filed as inhibitors; hit rate 1.2% among 300,000; AID 540256; calls by dose curve; tested in HEK293 cells; note: potency is the fitted concentration of half-maximal effect; % is set by controls: 0 for no effect and ±100 for the full control effect; nearly all actives have a fitted effect of over 50% in size
HCV inhibitor: HCV inhibition; Huh7.5.1 HCVcc-Cre infection, luciferase reporter, 44 h; Potency, µM (series often up to 41.8 µM), for the others: top-dose activity change, negative = inhibition, most hits filed as inhibitors; hit rate 3.4% among 340,000; AID 651820; active = well fitted inhibition curve with a large enough effect; inconclusive = small, poorly fitted or top-dose-only effect, or another doubt; inactive = no such curve, though single readings can be large or run the other way; note: potency is the fitted concentration of half-maximal effect; % is set by controls: 0 for no effect and ±100 for the full control effect
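HCVcc-Cre virus at an moi near 0.5 was added right after compound to cells cultured 4 h from seeding (1,000 cells/well). Luciferase activity was determined 44 h later, 15 min after substrate addition at RT.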
MARV entry inh: Marburg virus entry inhibition | AID 540276 | Marburg virus pseudotyped entry inhibition, cell reporter | hit rate 1.8% among 300,000 | Potency, µM (top dose mostly 37.8 µM), without a hit: at the highest dose activity change, negative = inhibition, most hits filed as inhibitors; calls by dose curve; tested in HEK293 cells; note: potency is the fitted concentration of half-maximal effect; % is set by controls: 0 for no effect and ±100 for the full control effect
FMDV inh: blocks foot and mouth disease virus. hit rate 1.2% among 410,000. Potency, µM (doses to about 57.9 µM), for inactives: top-dose activity change, negative = inhibition, hits mostly inhibitors. FMDV antiviral cell-based qHTS; calls by dose curve; tested in HEK293T cells; note: read-out not given here; potency is the fitted concentration of half-maximal effect; % is set by controls: 0 for no effect and ±100 for the full control effect; nearly all actives have a fitted effect of over 45% in size
* = called active by the depositor; ? = inconclusive; . = not tested or not shown; [ ] = another dose, or the depositor's remark.

SMILES	HCMV antiviral	SARS PLP yeast	Lassa entry inh	HCV inhibitor	MARV entry inh	FMDV inh
O=[N+]([O-])c1ccc(S(=O)(=O)Nc2ccncc2)cc1	-26	-1%	2%	-8%	5%	-15%
CCCCCNC(=O)C1(C)CCc2nc3cc(C)c(C)cc3n21 (stereo not drawn)	-11	.	.	.	.	.
Cc1nn(-c2ccccc2)c(C)c1NC(=O)COC(=O)c1ccc(NC(=O)CC#N)cc1	-68*	.	?	1%	22%	-30%
CCCOc1ccccc1C(=O)Nc1nc2c(s1)CCCC2	-64*	.	?	.	?	-13%
CC(=O)N1CCc2cc(Br)cc(S(=O)(=O)NCCc3ccc(Cl)cc3)c21	3	.	0%[46.1 µM]	.	-6%[46.1 µM]	12%
CSc1cccc(NC(=O)C2CCCN(C(=O)c3cnn(-c4ccc(F)cc4)c3-n3cccc3)C2)c1 (stereo not drawn)	?	.	-14%[46.1 µM]	.	.	?
Cc1ccc2c(CC(=O)N3CCOc4ccc(CN5CCOCC5)cc4C3)cc(=O)oc2c1	.	.	.	.	.	1%
OC(CCN1CCCCC1)(c1ccccc1)C1CC2C=CC1C2 (stereo not drawn)	.	.	?	.	6.5µM*	.
O=C(c1csc(Nc2ccccc2Cl)n1)N1CCCC1	-93*	-14%	-6%	-1%	?	46%
Cc1ccccc1N(Cc1cc(=O)[nH]c2ccccc12)C(=O)CCl	-101*	9%	.	.	.	.
CSc1ccc(CCNC(=O)C(C)n2nc(C)c3sc4ccccc4c3c2=O)cc1 (stereo not drawn)	-26	.	?	.	?	0%
Cc1ccc(S(=O)(=O)N2CCCCC2)cc1NC(=O)c1ccc2c(=O)n3c(nc2c1)CCCCC3	-38	11%	16µM*	11µM*	?	.
COc1ccc(Nc2c(-c3ccsc3)nc3nc(C)cc(C)n23)cc1	8	.	-17%[46.1 µM]	.	-5%[46.1 µM]	-1%
Cc1cccc(N2CCc3c2nc2ccc(Br)cc2c3N)c1	?	-8%	10%	10µM*	?	.
NC(=O)c1sc2nc3c(c(-c4cccs4)c2c1N)CCCCC3	-86*	6%	4%	-3%	-6%	?
CC(C)OC(=O)[C@@H](CC(=O)O)NCc1ccccc1	.	.	.	.	0%	.
CC(C)CSc1ccccc1NC(=O)c1sc2nc(-c3ccncc3)ccc2c1N	-24	.	-6%[46.1 µM]	.	0%[46.1 µM]	-7%
Cc1ccc(NC(=O)Cn2cc(S(=O)(=O)Cc3ccc(F)cc3)c3ccccc32)cc1Cl	?	.	-29%[46.1 µM]	.	.	-15%
COc1ccc(-n2ncc3c2CC(C)(C)CC3NC(=O)c2cnc(C)cn2)cc1 (stereo not drawn)	-64*	-3%	.	-1%	.	-15%
CCCc1cc(-c2n[nH]c(=S)n2CC)cs1	13	0%	.	25%	?	-11%
COc1ccc(CC(=O)NCC(c2ccc(N(C)C)cc2)N2CCOCC2)cc1OC (stereo not drawn)	-11	.	1%[46.1 µM]	.	.	-17%
N#CC(C#N)=NNc1ccc(-n2ccc(C(F)(F)F)n2)cc1	-97*	-20%	?	4µM*	3.2µM*	?
O=c1nc(Nc2ccc(OCc3ccccc3)cc2)sc2ncccc12	-88*	0%	?	-1%	?	-17%
COc1ccc(CCNC(=O)c2cc(=O)c3cc(C)ccc3o2)cc1OC	?	2%	.	22µM*	.	?
COc1ccc(CCNC(=O)CCc2c(C)c3cc4c(C)coc4c(C)c3oc2=O)cc1OC	-18	.	?	.	12%[46.1 µM]	-11%
